46 sequences from article PMC10726135, “HNF4α isoforms regulate the circadian balance between carbohydrate and lipid metabolism in the liver” can be followed below.

In all, about 18,000 sequences were measured (“log2 normalized intensity”: median about 0.39, highest 2% from about 6.6 on). Many of the other results were omitted from the sample, so the highest values are more common in it than they were.

The target in the assay is T1, HNF4alpha2 (COS-7 nuclear extract) (Homo sapiens, UniProt P41235 1-474).
T1 sequence: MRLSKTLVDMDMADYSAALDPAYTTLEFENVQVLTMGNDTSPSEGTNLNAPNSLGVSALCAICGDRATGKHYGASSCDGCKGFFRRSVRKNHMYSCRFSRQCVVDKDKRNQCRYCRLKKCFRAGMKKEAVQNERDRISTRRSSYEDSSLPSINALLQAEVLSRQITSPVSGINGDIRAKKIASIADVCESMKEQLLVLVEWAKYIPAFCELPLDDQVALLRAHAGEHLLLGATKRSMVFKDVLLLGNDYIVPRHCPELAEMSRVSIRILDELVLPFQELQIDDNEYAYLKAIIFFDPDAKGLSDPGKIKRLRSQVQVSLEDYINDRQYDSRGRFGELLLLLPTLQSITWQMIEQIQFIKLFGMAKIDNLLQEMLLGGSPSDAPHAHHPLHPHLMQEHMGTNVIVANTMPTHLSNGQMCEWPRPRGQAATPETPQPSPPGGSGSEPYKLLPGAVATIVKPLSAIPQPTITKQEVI
As to the kind of experiment: protein-binding microarray; COS-7 nuclear extract on double-stranded Agilent 4x180k PBM; binding buffer, salt, pH and temperature not given in the material; high values mean tight binding. Particulars: chain copies: 2; label: 3' end of strand 1 on the slide; dsDNA, one strand shown. In short, it runs like this:
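Binding signal is the background-corrected, normalized gProcessedSignal calculated by Agilent software. It was measured by applying nuclear extracts of COS-7 cells transiently transfected with a human HNF4α isoform expression vector to a custom Agilent SurePrint G3 4x180k array of ~44,000 double-stranded ~60-nt test sequences in quadruplicate, then imaging bound HNF4α on an Agilent G2565CA scanner at 2-µm resolution.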
In the case of “AAGGCTTTGAAGTCTGGTGGCAAGTACCCTGCCTAGGGAGATTAGAGTATCGGTCGA”, the binding signal was -0.842 log2 normalized intensity.

On to “CCTTTCCCCGCCCCGCGTCCGTGCACCCTTGCCTAGGGAGATTAGAGTATCGGTCGA”, for which the binding signal is 4.42 log2 normalized intensity.

With “CAGTAACTGTCATGGATGACCTCTTTTAGTGCCTAGGGAGATTAGAGTATCGGTCGA”, the binding signal is 3.08 log2 normalized intensity.

As for “GACCTTTGCCCTCTGGCCCTTAAAGGCTTTGCCTAGGGAGATTAGAGTATCGGTCGA”, the binding signal was 6.99 log2 normalized intensity.

As to “GCAGAGCAGTTTAGAGAAAGGGTCAAAGGTGCCTAGGGAGATTAGAGTATCGGTCGA”, the binding signal was found to be 5.29 log2 normalized intensity.

As for “GCAGAAATCAACTGCCCTCTGCCTTTCAGGGCCTAGGGAGATTAGAGTATCGGTCGA”, the binding signal was -0.661 log2 normalized intensity.

On to “GAGTAGGTTCTCAGCTGACATTGGTGGAATGCCTAGGGAGATTAGAGTATCGGTCGA”, for which the binding signal came out at 1.36 log2 normalized intensity.

With “CTTACTTGGCATCATCAAACAAGATTTATCGCCTAGGGAGATTAGAGTATCGGTCGA”, the binding signal came out at -0.732 log2 normalized intensity.

With “TTGAAAGGGACTTAGAATCGAATTGTGAAAGCCTAGGGAGATTAGAGTATCGGTCGA”, the binding signal came to -0.196 log2 normalized intensity.

Regarding “TGAGATAGGTACTATTATTAGAGTCCCTTTGCCTAGGGAGATTAGAGTATCGGTCGA”, the binding signal came to 1.01 log2 normalized intensity.

For the sequence “GGATAATGATAAAGAGATTGGACTTTGGCCGCCTAGGGAGATTAGAGTATCGGTCGA”, the binding signal came out at 8.99 log2 normalized intensity.

Consider “TGTCTCCCTCTGCAGCAAAGTCCAGGCATAGCCTAGGGAGATTAGAGTATCGGTCGA”, for which the binding signal was found to be 1.13 log2 normalized intensity.

In the case of “AGAATCATCTTTGAGCTGGATGACCTTTGTGCCTAGGGAGATTAGAGTATCGGTCGA”, the binding signal was determined as 7.46 log2 normalized intensity.

On to “CGACCTTTGCTCCCGACTCTGAGGCTCCATGCCTAGGGAGATTAGAGTATCGGTCGA”, for which the binding signal is 4.94 log2 normalized intensity.

On to “CTATGGAACATGGACTTTGAACCTCTCTTCGCCTAGGGAGATTAGAGTATCGGTCGA”, for which the binding signal amounted to 8.15 log2 normalized intensity.

With “GAAAAAGCTGACGCCCCACCCCCTCCACCCGCCTAGGGAGATTAGAGTATCGGTCGA”, the binding signal turned out to be 6.44 log2 normalized intensity.

For “CCCGGCAGATCAGGGTCAGGCTGTGGTACGGCCTAGGGAGATTAGAGTATCGGTCGA”, the binding signal was determined as 0.662 log2 normalized intensity.

Turning to “GGGGCCCCATCGACCTTTGCTCCCGACTCTGCCTAGGGAGATTAGAGTATCGGTCGA”, the binding signal is 8.11 log2 normalized intensity.

On to “TCAGGACTCTAACTGGCTTTAAGAGGAATGGCCTAGGGAGATTAGAGTATCGGTCGA”, for which the binding signal turned out to be -0.943 log2 normalized intensity.

Turning to “CATTCTACCCCTGTGGTTGACCTTTAGTCTGCCTAGGGAGATTAGAGTATCGGTCGA”, the binding signal amounted to 7.73 log2 normalized intensity.

“TCACCATATCCCTGAGAGGCCAGTTTGACCGCCTAGGGAGATTAGAGTATCGGTCGA”: the binding signal turned out to be 2.83 log2 normalized intensity.

For the sequence “CATGAAGGTCTCCTTGACTTCAAAGGCATTGCCTAGGGAGATTAGAGTATCGGTCGA”, the binding signal was 0.693 log2 normalized intensity.

“AAGATTTATCAGGTCTTTCTTTCAGAACAGGCCTAGGGAGATTAGAGTATCGGTCGA”: the binding signal is 0.622 log2 normalized intensity.

Turning to “ATTCCCTCCAGCAGGGGATGCCCTTTGACCGCCTAGGGAGATTAGAGTATCGGTCGA”, the binding signal stood at 8.91 log2 normalized intensity.

Take “AATTACCATTCTTGAGGACAGGCCAAATCCGCCTAGGGAGATTAGAGTATCGGTCGA”: the binding signal turned out to be 0.0816 log2 normalized intensity.

For “GCCATCTGGTGGACTTTGCTCTGCTCATTTGCCTAGGGAGATTAGAGTATCGGTCGA”, the binding signal stood at 6.26 log2 normalized intensity.

Take “CCCAGGTACGGAGGACAGCCACCCGTGCTTGCCTAGGGAGATTAGAGTATCGGTCGA”: the binding signal came to -0.928 log2 normalized intensity.

With “TGTAACTGTAACTATATTGACCACCTCCTCGCCTAGGGAGATTAGAGTATCGGTCGA”, the binding signal worked out at 1.76 log2 normalized intensity.

In the case of “TTAGCTATTTGACCTTCGGCCTCAATTATAGCCTAGGGAGATTAGAGTATCGGTCGA”, the binding signal is 6.43 log2 normalized intensity.

For “TATAAAGGTCAACTGCCCTCTCAAATTACAGCCTAGGGAGATTAGAGTATCGGTCGA”, the binding signal stood at 1.51 log2 normalized intensity.

As to “CACAAATTGGAGAGCATCTTGGACTTGGGAGCCTAGGGAGATTAGAGTATCGGTCGA”, the binding signal came out at 2.73 log2 normalized intensity.

With “TCTTTTCTAAGACATAACACAGGTGACCTTGCCTAGGGAGATTAGAGTATCGGTCGA”, the binding signal came out at 4.03 log2 normalized intensity.

“GAGGAGTGGCCATGATGCCATCTGGTGAAGGCCTAGGGAGATTAGAGTATCGGTCGA”: the binding signal came to -0.987 log2 normalized intensity.

Consider “TGACTACCAGGTTCTGTACTTTGGAACCTGGCCTAGGGAGATTAGAGTATCGGTCGA”, for which the binding signal was determined as 6.78 log2 normalized intensity.

In the case of “GGAGGACTTTGGAATGGCAGTGCTTGTCCAGCCTAGGGAGATTAGAGTATCGGTCGA”, the binding signal was 1.83 log2 normalized intensity.

Turning to “CACAAAAAGGCTGTCACACTTGCCCTTTGCGCCTAGGGAGATTAGAGTATCGGTCGA”, the binding signal was found to be 4.82 log2 normalized intensity.

“TTGTCCCTTTTCTATCCAGATGATCTTTACGCCTAGGGAGATTAGAGTATCGGTCGA”: the binding signal amounted to 2.25 log2 normalized intensity.

Consider “AGTCCAGACAAGTCCCAAGTATTTTCAGCCGCCTAGGGAGATTAGAGTATCGGTCGA”, for which the binding signal turned out to be -0.962 log2 normalized intensity.

For “AAAAAAAAAAATTACTGACCCTTGCACTGTGCCTAGGGAGATTAGAGTATCGGTCGA”, the binding signal is 4.58 log2 normalized intensity.

Take “CTTTGACACAGGCGACCTTCGCTCGGCTCGGCCTAGGGAGATTAGAGTATCGGTCGA”: the binding signal was found to be 3.46 log2 normalized intensity.

As to “TAACTCAAAATCTGCTCTGTCCTGAGATGTGCCTAGGGAGATTAGAGTATCGGTCGA”, the binding signal was 1.06 log2 normalized intensity.

As to “ACCACCTTCCCCCATCCCCAACAAAGCTCTGCCTAGGGAGATTAGAGTATCGGTCGA”, the binding signal is 4.7 log2 normalized intensity.

Consider “TGTGTTTCCACAAACACAGATCAGATATGAGCCTAGGGAGATTAGAGTATCGGTCGA”, for which the binding signal is -0.462 log2 normalized intensity.

Regarding “AGTGGTTTAAAAACTTATCTTGTGACCTTTGCCTAGGGAGATTAGAGTATCGGTCGA”, the binding signal worked out at 6.81 log2 normalized intensity.

For “CACTTCTGAAAAAAATATTGAACAAAGATTGCCTAGGGAGATTAGAGTATCGGTCGA”, the binding signal came out at -0.491 log2 normalized intensity.

Regarding “CTATTAGGTCTTTGAAGTTGTCTTATCACCGCCTAGGGAGATTAGAGTATCGGTCGA”, the binding signal amounted to 1.34 log2 normalized intensity.
